# FBW7 act – human FBW7 E3 ligase activation, primary screen | Q969H0 | AlphaScreen FBW7–phospho-cyclin E peptide binding, activator screen | normalized activity (activation), % at 26.1 µM | 650,000 tested, 0.13% active | AID 1259310; in the data active means normalized activity above about 1.9%;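 further: purified mutant Fbw7 with reduced substrate affinity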
# GPR151 activ – activates the human receptor GPR151; activation, % at 11.2 µM; PathHunter beta-arrestin GPR151 cells, luminescence; Q8TDV0; 650,000 tested, 1% active; in the data active means activation above about 4.9%
# TEAD-YAP inh – TEAD-YAP interaction inhibition; 640,000 tested, 1.4% active; HEK-TIYL cells, TEAD-Gal4/YAP UAS-luciferase luminescence; inhibition, % at 9.12 µM; in the data active means inhibition above about 32%
# MITF inh – inhibitors of human MITF; inhibition, % at 2.6 µM; 650,000 tested, 0.91% active; AlphaScreen MITF homodimerization, bead proximity signal; AID 1259374; in the data active means inhibition above about 50%
# Target sequence (O75030 whole entry, looked up): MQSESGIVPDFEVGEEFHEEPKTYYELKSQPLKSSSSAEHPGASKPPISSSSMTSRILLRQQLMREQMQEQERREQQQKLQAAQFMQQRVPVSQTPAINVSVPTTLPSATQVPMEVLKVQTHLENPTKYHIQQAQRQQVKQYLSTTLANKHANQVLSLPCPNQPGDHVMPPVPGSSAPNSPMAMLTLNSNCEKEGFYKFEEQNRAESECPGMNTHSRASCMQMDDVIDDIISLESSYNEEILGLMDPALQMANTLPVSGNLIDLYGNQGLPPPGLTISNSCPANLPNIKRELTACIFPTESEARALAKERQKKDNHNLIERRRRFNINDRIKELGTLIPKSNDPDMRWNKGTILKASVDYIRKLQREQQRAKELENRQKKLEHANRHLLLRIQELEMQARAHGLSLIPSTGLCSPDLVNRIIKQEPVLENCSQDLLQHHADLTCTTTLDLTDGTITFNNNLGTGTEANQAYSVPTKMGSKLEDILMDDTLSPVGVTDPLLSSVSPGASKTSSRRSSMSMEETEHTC
# A number is an active result; i = inactive. This is a sample that favours compounds with a hit; in the whole collection about 3.5% have one here.
SMILES,FBW7 act,GPR151 activ,TEAD-YAP inh,MITF inh
O=C(Cn1c2ccccc2c(=O)c2ccccc21)N/N=C/c1ccccc1O,i,i,45,i
CCOc1ccc(-c2nc(-c3ccccc3)no2)cc1,i,i,62,i
CSc1ccccc1Nc1ncnc2c1cnn2-c1ccccc1,i,i,i,i
Cc1ccc(C(=O)NCc2cccs2)cc1C,i,i,i,i
CC(=O)Nc1ccc(Nc2nc(-c3c(C)nc4sccn34)cs2)cc1,i,i,48.5,i
Cc1cc(OCCCNCCO)ccc1C(C)C,i,i,64,i
CN1CCN(c2ncnc3c2cnn3-c2ccc(Cl)cc2)CC1,i,i,67,i
O=C(CCCc1nc(-c2ccc(Cl)cc2)no1)NC1CCCC1,i,i,33.9,i
CCCCN1/C(=C/c2ccc3ccccc3[n+]2CC)Sc2ccccc21,i,i,92,i
CC1(C)CC(=NNC(=O)c2n[nH]c3c2CCCC3)CC(C)(C)N1,i,i,39.0,i
N#Cc1c(/N=C/c2ccc(O)c(O)c2)sc2c1CCCC2,i,i,43,i
O=C1C[C@@H](c2ccccc2)Oc2cc(O)cc(O)c21,i,i,i,i
COc1cc(Br)cc(/C=N/NC(=O)c2ccccc2O)c1O,i,i,72,i
COc1ccc(SCC(=O)Nc2c3c(nn2C)CCC3)cc1,i,i,38,i
CCN1CCN(c2ncn(-c3ccc(Nc4nccc(-c5cc(N6CCOCC6)cc(C(F)(F)F)c5)n4)cc3)n2)CC1,i,i,i,i
CC1CCCN(c2ncnc3c2cnn3-c2ccccc2)C1 (centres undefined),i,i,84,i
Cc1ccc(Oc2ccc3c(c2)C(=O)N(c2ccc(C(N)=O)cc2)C3=O)cc1C,i,i,i,i
Cc1ccc(C2=NNC(c3ccc(O)cc3O)S2)cc1 (centres undefined),i,i,80,i
COC(=O)c1ccc(Nc2nc3ccccc3n3c(C)nnc23)cc1,i,i,i,i
Cc1cc(C)cc(Oc2nc3ccccn3c(=O)c2/C=C(\C#N)C(=O)N2CCOCC2)c1,i,i,37,i
Cc1cc(NC(=O)Cc2ccccc2)ccc1-c1cc2ccccc2oc1=O,i,i,54,i
COc1ccccc1Nc1c(-c2ccc(C)c(C)c2)c(=O)c1=O,i,i,i,i
COc1ccc2c(c1)nc(SCc1ccccc1)n2C,2.0,i,i,i
COc1ccc(C(=O)c2snc(NCc3ccccc3)c2N)cc1,i,i,i,i
O=C(O)CCCCCN1C(=O)/C(=C/c2cccc(O)c2)SC1=S,i,i,45,i
SMILES,FBW7 act,GPR151 activ,TEAD-YAP inh,MITF inh
O=C(CCC(=O)Nc1ccc(Br)cc1)N/N=C/c1ccccc1Cl,i,i,i,i
N#Cc1c(NC(=O)c2ccccc2I)sc2c1CCCC2,i,i,48.6,i
Cc1cc(C(=O)COC(=O)c2n[nH]c3ccccc23)c(C)n1CC1CCCO1 (centres undefined),i,i,94,i
Cc1ccc(CSCCNC(=O)C(C)N(c2ccc(C)cc2)S(C)(=O)=O)cc1 (centres undefined),i,i,i,i
CCc1ccc(OCC(O)Cn2c(C3CC(=O)N(c4ccccc4F)C3)nc3ccccc32)cc1 (centres undefined),i,i,i,i
CNc1ccccc1-c1nc2cc3ccccc3cc2n(C)c1=O,i,i,i,i
N#CCCN(C(=O)CCl)c1cccc(Cl)c1,i,i,74,i
Nc1ccc2nc(-c3ccc(Cl)cc3)[nH]c2c1,i,i,i,i
CN(C)S(=O)(=O)c1ccc(C(=O)Nc2ccc(-c3nc4ccccc4[nH]3)cc2)cc1,5.0,i,i,i
COCCNc1ccc2ncc(-c3cccc(N(C)C)c3)n2n1,i,i,i,i
O=C(O)c1ccc(N2C(=O)C3C4c5ccccc5C(c5ccccc54)C3C2=O)cc1 (centres undefined),i,i,i,i
O=C(CC(=O)N/N=C/c1cccc([N+](=O)[O-])c1)N/N=C/c1cccc([N+](=O)[O-])c1,i,i,i,i
Cc1cc(NNC(=O)c2ccccc2Cl)c2cccc(C)c2n1,i,i,40,i
CCCOc1ccc(/C(O)=C2\C(=O)C(=O)N(CCN(C)C)C2c2ccc(OC)c(OC)c2)c(C)c1 (centres undefined),i,i,i,i
COc1cccc(/C=N/NC(=O)c2cccc(Cn3nc(C)cc3C)c2)c1O,i,i,i,57
Cc1csc(NC(=O)c2sc3nc4c(c(C(F)(F)F)c3c2N)CCCC4)n1,i,i,65,i
Cc1cc(O)cc(O)c1/C=N/NC(=O)c1cc(-c2ccccc2)n[nH]1,i,i,33,i
Cc1ccc(S(=O)(=O)Nc2ccccc2C(=O)Nc2nc3ccc(Cl)cc3s2)cc1,i,i,i,i
O=C(Cc1ccc([N+](=O)[O-])cc1)Nn1c(-c2ccc(Br)cc2)nc2ccccc2c1=O,i,i,i,i
CC(C)(C)C(=O)NCC1Cc2cc(F)cc(-c3cnccn3)c2O1 (centres undefined),i,i,i,i
COc1ccc(C(=O)Nn2c(SCC(=O)N3CCC(C)CC3)nc3ccccc3c2=O)cc1,i,i,82,i
Cc1ccc2nc(NC(=O)CSCC(=O)OCC(=O)c3ccccc3)sc2c1,i,i,68,i
O=C1C2C3C=CC(C3)C2C(=O)N1/N=C/c1ccc2c(c1)OCO2 (centres undefined),i,i,i,i
COc1cc(NC(=O)c2cnc(N3CCN(c4ccccn4)CC3)c3ccccc23)cc(OC)c1OC,i,i,78.5,i
Cc1cccc(-n2c(C)cc(/C=C3/C(=N)N4C=CSC4=NC3=O)c2C)c1C,i,i,46,i
SMILES,FBW7 act,GPR151 activ,TEAD-YAP inh,MITF inh
Cc1ccccc1N(CC(=O)N1CCCC1)S(=O)(=O)c1ccc(Cl)cc1,i,i,i,i
Cc1cccc(-n2c(O)c(C=Nc3ccccc3I)c(=O)[nH]c2=O)c1,i,i,i,i
Cc1ccc(NC(=O)CSc2nc(C)cc(C(F)(F)F)c2C#N)cc1,i,i,i,i
CC(=O)Nc1ccc(Nc2ccnc(Nc3ccc(C(F)(F)F)cc3)n2)cc1,i,i,60,i
COc1cc(OC)cc(-n2nc(C(=O)NCCc3ccc(OC)c(OC)c3)c3ccccc3c2=O)c1,i,i,i,i
NC(=O)c1sc2nc3c(c(-c4ccco4)c2c1N)CCCCC3,i,i,39.7,i
CCn1c(C)nc2cc(C(=O)N/N=C/c3ccc(O)c(O)c3O)ccc21,i,i,i,75
OC[C@@H]1CCCN1c1ccnc2c(-c3cccc(O)c3)cnn12,i,i,100,i
CC(C)Oc1ccc(Br)cc1C(=O)N/N=C/c1ccc2c(c1)OCO2,i,i,40,i
Cc1cc(N2CCN(c3nc4ccccc4s3)CC2)n2ncnc2n1,i,i,51,i
CC(NS(=O)(=O)c1cccc(C(F)(F)F)c1)C1CC2CCC1C2 (centres undefined),i,i,i,i
Cn1cnnc1SCC(=O)NC1=NN=C(c2ccccc2)CS1,i,i,i,i
COc1cc(NC(=O)/C=C/c2ccco2)ccc1NC(=O)c1ccco1,i,i,i,i
COCCNC(=O)c1c(NC(=O)COc2ccc(C)cc2)sc2c1CCCC2,i,i,i,i
